Experimental findings from PubChem BioAssay AID588397 (National Center for Advancing Translational Sciences (NCATS), 2011) are described below.

Screen size: about 1,300 compounds; about 1,000 (77%) were called active. Another 7% or so got no clear call; they are omitted. Calls come from the whole dose curve; as a rule, active = well fitted inhibition curve with a large enough effect; inconclusive = small, poorly fitted or top-dose-only effect; inactive = no such curve, though single readings can be large or run the other way. The set was probably picked from earlier hits. The list shows a part of the results.
% is set by controls: 0 for no effect and ±100 for the full control effect; potency is the fitted concentration of half-maximal effect.

The assay is described as follows: qHTS of small molecules that selectively kill Giardia lamblia: Hit Validation.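 Note: viability measured as ATP content by luminescence so killing lowers signal; nearly all actives have a fitted effect of over 65% in size.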 To be noted: Giardia lamblia trophozoite viability, dose-response; series mostly up to 38.3 µM; activity change, negative = killing: at the top concentration. The method, boiled down: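 Giardia trophozoites, 100 cells per well, were exposed to compounds for 48 hrs at 37 deg C under anaerobic conditions; viability was then read as ATP content by bioluminescence after 15-30 min at room temperature.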
With `CCCSc1nc2c(c(=O)n1CC)SC(C)C2` (stereo not drawn), the “activity change, negative = killing” value was -12.4% (inactive).
With `Cc1c(NC(=O)c2ccc([N+](=O)[O-])o2)cccc1-c1nc2ncccc2o1`, the Potency is 918 nM (active).
On the same count and under the same terms, the same measure for `O=C(c1ccc([N+](=O)[O-])o1)N1CCCCCC1`: 3650 nM (active).
On to `CC(NCCN(C)C)C1CCC2C3CCc4cc(O)ccc4C3CCC12C` (stereo not drawn), for which the Potency was 1160 nM (active).
For the molecule `O=C(N/N=C/c1ccc([N+](=O)[O-])s1)c1ccccc1Br`, the Potency is 1630 nM (active).
As to `COc1ccc2oc(C(=O)OC(C)C(=O)NCc3ccccc3)c(C)c2c1` (stereo not drawn), the “activity change, negative = killing” value was -21.9% (inactive).
The same measure, in the same setting: the same measure for `C[C@H](CO)N1C[C@H](C)[C@H](CN(C)C(=O)Nc2ccc(C(F)(F)F)cc2)Oc2c(NC(=O)c3ccncc3)cccc2C1=O`: 14.8% (inactive).
`CN(C(=O)OC(C)(C)C)c1ccc(-c2nc3ccccc3s2)cc1`: the Potency was 1830 nM (active).
On the same count and under the same terms, the same measure for `O=C(Nc1ccc(-c2nc3ncccc3o2)cc1)c1ccc([N+](=O)[O-])o1`: 1300 nM (active).
On the same count and under the same terms, the same measure for `COc1cc2nc(N3CCN(C)CC3)nc(NC(C)C)c2cc1OC`: 918 nM (active).
On the same count and under the same terms, with `Cn1c(=O)c(=O)n(C)c2cc([N+](=O)[O-])c(N3CCOCC3)cc21` the figure was 4100 nM (active); with `O=[N+]([O-])c1nn(-c2ccc(Cl)cc2)n(O)c1=NCc1ccccc1`, 9180 nM (active); with `CCn1c(C)cc(C(=O)COC(=O)c2ccccc2[N+](=O)[O-])c1C`, 20500 nM (active).
`O=C(CNc1ccccc1)N/N=C/c1ccc([N+](=O)[O-])o1`: the Potency is 1030 nM (active).
On the same count and under the same terms, the same measure for `COc1cc2nc(N3CCCN(C)CC3)nc(NC3CCCCC3)c2cc1OC`: 650 nM (active).
With `Cn1cccc1C1CCCN1CC(=O)Nc1ccc(F)c(F)c1F` (stereo not drawn), the “activity change, negative = killing” value was -3.96% (inactive).
In the case of `Cc1cc(C)c2nc(NC(=O)c3ccc([N+](=O)[O-])o3)sc2c1`, the Potency is 1160 nM (active).
With `Cn1nc(N)c2c(-c3ccc(Cl)cc3)c(C#N)c(N)nc21`, the Potency was 2900 nM (active).
Still for that read-out and setting: the same measure for `O=C(Nc1ncc([N+](=O)[O-])s1)C1COc2ccccc2O1` (stereo not drawn): 290 nM (active); for `Cc1ccc(OCc2ccc([N+](=O)[O-])cc2)c([N+](=O)[O-])n1`: 3260 nM (active).
Consider `COc1ccc(-n2nc([N+](=O)[O-])c(=NC3CCN(Cc4ccccc4)CC3)n2O)cc1`, for which the Potency was 729 nM (active).
For the molecule `O=C(Nc1ccc(O)c2c(=O)cc(-c3ccccc3Cl)oc12)c1ccc(F)cc1`, the “activity change, negative = killing” value is -9.71% (inactive).
Still for that read-out and setting: the same measure for `COc1ccc(OC)c2c(C)c(C)[nH]c12`: 1.8% (inactive).
Regarding `COc1ccc(CN2C(=O)C(CC(C)C)Nc3ncnc(N4CCCCC4)c32)cc1` (stereo not drawn), the “activity change, negative = killing” value is 3.69% (inactive).
As for `Cc1ccc(-n2c(C)cc(C(=O)COc3cccnc3[N+](=O)[O-])c2C)cc1`, the Potency was 516 nM (active).
Same read-out and setting: with `Cc1ccc(N=Nc2c(O)ccc3n[nH]nc23)cc1` the figure was 3650 nM (active).
As to `COC(=O)c1ccc(Cn2cc(C(F)(F)F)cc([N+](=O)[O-])c2=O)cc1`, the Potency was 4100 nM (active).
On to `Oc1cccc(-c2nnc(-c3cccc(O)c3)nn2)c1`, for which the Potency was 1160 nM (active).
Take `C=CCOC(=O)C1=C(C)NC(=O)NC1c1ccc(O)cc1` (stereo not drawn): the “activity change, negative = killing” value is -3.51% (inactive).
As for `O=C(Nc1cccc(NC(=O)c2cccs2)c1)c1ccc([N+](=O)[O-])o1`, the Potency is 729 nM (active).
On the same count and under the same terms, the same measure for `CN(C)c1ccc(C2NC(=O)c3ccccc3N2)cc1` (stereo not drawn): 6500 nM (active); for `Cc1cnc([N+](=O)[O-])n1CCOC(=O)NC(=O)c1ccc(C(F)(F)F)cc1`: 259 nM (active); for `CN(C)c1ccc(/C=C/c2ccc3ccccc3[n+]2[O-])cc1`: 1030 nM (active).
Still for that read-out and setting: with `O=[N+]([O-])c1ccc(NCc2ccccc2N2CCC(CO)CC2)nc1` the figure was 1450 nM (active); with `Cn1c(=NC(=O)c2cnccn2)sc2ccccc21`, 5790 nM (active).
On the same count and under the same terms, with `COc1ccc(CNc2ccc([N+](=O)[O-])cn2)cc1` the figure was 7290 nM (active); with `Cc1cc(NC(=O)c2ccc([N+](=O)[O-])o2)ccc1NC(=O)c1ccco1`, 918 nM (active); with `CCn1nc(-c2ccccc2C)nc2c(=O)n(C)c(=O)nc1-2`, 103 nM (active).
Turning to `COC(=O)[C@@]1(Cc2ccc(OC)cc2)[C@H]2c3cc(C(=O)N4CCCC4)n(CCn4cc([N+](=O)[O-])nc4C)c3C[C@H]2CN1C(=O)c1ccccc1`, the Potency was 206 nM (active).
The same measure, in the same setting: the same measure for `CC1CS(=O)(=O)CCN1N=Cc1ccc([N+](=O)[O-])o1` (stereo not drawn): 365 nM (active).
On the same count and under the same terms, the same measure for `Cc1ccc(NC(=O)CN2C(=O)S/C(=C/c3ccc(O)c([N+](=O)[O-])c3)C2=O)cc1C`: 1300 nM (active).
For `O=C(Cc1c(F)cccc1Cl)Nc1ncc([N+](=O)[O-])s1`, the Potency is 206 nM (active).
On the same count and under the same terms, with `c1ccc2nc3c(cc2c1)CCCC3` the figure was 10300 nM (active).
Regarding `O=[N+]([O-])c1ccc(O/N=[N+](\[O-])N2CCCCC2)c([N+](=O)[O-])c1`, the Potency was 5160 nM (active).
Consider `CCN1C(=O)[C@H]2[C@H]3CN=C(SCc4ccccc4)N3[C@@](Cc3ccccc3)(C(=O)OC)[C@H]2C1=O`, for which the “activity change, negative = killing” value was 13.6% (inactive).
`Cc1cnc([N+](=O)[O-])n1CCOC(=O)c1cccc(F)c1`: the Potency is 1160 nM (active).
Still for that read-out and setting: the same measure for `COc1ccc(CC(NC(C)=O)C(=O)NC2CCN(c3ncccc3[N+](=O)[O-])CC2)cc1` (stereo not drawn): 2050 nM (active); for `O=[N+]([O-])C(/C=C(\Cl)[N+](=O)[O-])=C(N1CCCCC1)N1CCCCC1`: 516 nM (active).
On the same count and under the same terms, the same measure for `O=C(N/N=C/c1ccc([N+](=O)[O-])o1)c1cn2ccc3ccccc3c2n1`: 918 nM (active).
Same read-out and setting: with `c1ccc(-c2cn3nc(-c4ccccc4)sc3n2)cc1` the figure was 918 nM (active).
As to `COc1cc(CNc2nnnn2C)cc(OC)c1OC`, the “activity change, negative = killing” value was 7.64% (inactive).
As to `CC[C@]1(C(=O)OC)[C@H]2C(=O)N(C)C(=O)[C@H]2[C@H]2CN(C)C(=NC)N21`, the “activity change, negative = killing” value is -4.23% (inactive).
On to `O=C(Nc1ccc(-c2cn3ccsc3n2)cc1)C1CC1`, for which the Potency was 3260 nM (active).
Same read-out and setting: the same measure for `CC1CCc2c(sc(NC(=O)Cn3cnc([N+](=O)[O-])n3)c2C(N)=O)C1` (stereo not drawn): 18300 nM (active).
As for `Cn1nc([N+](=O)[O-])nc1Sc1cccc2cccnc12`, the Potency was 7290 nM (active).
The same measure, in the same setting: the same measure for `CC(C)CC(=O)NC(=S)NNC(=O)c1ccc([N+](=O)[O-])cc1`: 1300 nM (active).
The same measure, in the same setting: the same measure for `CSCCC(NC(=O)c1ccco1)C(=O)OCc1cc([N+](=O)[O-])cc2c1OCOC2` (stereo not drawn): 4600 nM (active); for `COc1ccc(NC(=O)OCCn2c([N+](=O)[O-])cnc2C)cc1`: 650 nM (active); for `Cc1onc(NC(=O)c2ccc([N+](=O)[O-])o2)c1Br`: 1630 nM (active).
Still for that read-out and setting: with `COc1cccc(/C=C/c2ccc3ccccc3n2)c1OC(C)=O` the figure was 8180 nM (active).
For the molecule `Cc1c(Cl)cccc1NC(=O)CCCn1cnc([N+](=O)[O-])n1`, the Potency was 4100 nM (active).
On the same count and under the same terms, with `CC(=O)NC(Cc1cccc(F)c1)C(=O)NC1CCN(c2ncccc2[N+](=O)[O-])CC1` (stereo not drawn) the figure was 2310 nM (active); with `Cc1cccc(-n2ncc3c(N4CCCC4)ncnc32)c1`, 5160 nM (active).
Take `CCOC(=O)C1=C(C)NC(=O)NC1c1ccc([N+](=O)[O-])o1` (stereo not drawn): the Potency is 1160 nM (active).
In the case of `Cc1cccc(NC(=O)c2ccc([N+](=O)[O-])s2)n1`, the Potency was 3650 nM (active).
As for `CN(C)S(=O)(=O)c1cccc(C(=O)NCCNC(=O)c2cccc(S(=O)(=O)N(C)C)c2)c1`, the “activity change, negative = killing” value is 15.2% (inactive).
Turning to `O=C1CCCN1CCCN=c1c([N+](=O)[O-])nn(-c2ccc(Cl)cc2)n1O`, the Potency was 3650 nM (active).
Same read-out and setting: the same measure for `Cc1ccc(CN=c2c([N+](=O)[O-])nn(-c3cccc(Cl)c3)n2O)cc1`: 18300 nM (active).
On to `O=C(O)c1cc(Cl)c(Cl)cc1C(=O)N1CCCC1`, for which the “activity change, negative = killing” value was -0.809% (inactive).
For the molecule `Cc1ccc(OCC(=O)c2cc(C)n(-c3ccccc3)c2C)c([N+](=O)[O-])n1`, the Potency is 516 nM (active).
With `COC(=O)[C@]1(C)N[C@H](CN(C)S(=O)(=O)c2ccc(-c3ccccc3)cc2)[C@@H]2C(=O)N(C)C(=O)[C@@H]21`, the “activity change, negative = killing” value was -15.1% (inactive).
With `Cc1c(N=Nc2ccc(O)cc2)c(=O)n(-c2ccccc2)n1C`, the Potency was 5160 nM (active).
For the molecule `Cc1ccc(S(=O)(=O)/N=C(/Sc2ccccc2C(=O)O)c2ccccc2)cc1`, the “activity change, negative = killing” value is -19.6% (inactive).
As to `O=[N+]([O-])c1c(C(Cl)Cl)nn(-c2ccccc2)c1N1CCOCC1`, the Potency was 1830 nM (active).
Turning to `O=[n+]1c2c(n([O-])c3cc(Cl)ccc31)CCCC2`, the Potency is 4600 nM (active).
The same measure, in the same setting: with `Cc1oc2cc([N+](=O)[O-])c(O)c([N+](=O)[O-])c2c1C(=O)c1ccc(Cl)cc1` the figure was 2590 nM (active); with `COc1ccc(-n2c(C)cc(C(=O)COc3ccc(C)nc3[N+](=O)[O-])c2C)cc1`, 1830 nM (active); with `COc1ccc(-c2cc3nc[nH]c(=O)c3s2)cc1`, 4600 nM (active).
Same read-out and setting: with `O=[N+]([O-])c1ccc(CN2CCN(c3ccccc3)CC2)o1` the figure was 818 nM (active).
Same read-out and setting: with `O=C(CCCn1cnc([N+](=O)[O-])n1)Nc1ccc(F)c(Cl)c1` the figure was 3650 nM (active); with `Cc1c[nH]c(=O)c([N+](=O)[O-])c1`, 8180 nM (active).
Consider `Cc1cccnc1NC(=O)c1ccc([N+](=O)[O-])o1`, for which the Potency was 918 nM (active).
For the molecule `CC(=O)Nc1ccc(S(=O)(=O)NCCC(=O)N2CCN(c3ccccc3Cl)CC2)cc1`, the “activity change, negative = killing” value is -25.3% (inactive).
In the case of `CCOC(=O)c1c(NC(=O)CS(=O)(=O)c2cn(CC)c3ccccc23)sc2c1CCCCC2`, the “activity change, negative = killing” value is 1.17% (inactive).
In the case of `Cc1cccc(CCN=c2c([N+](=O)[O-])nn(-c3ccccc3)n2O)c1`, the Potency was 2900 nM (active).
Still for that read-out and setting: the same measure for `Nc1c(Cl)cc(C2=NCCn3c2c2ccccc2[n+]3[O-])cc1Cl`: 326 nM (active); for `CCCn1c(C)cc(C(=O)COc2ccc(C)nc2[N+](=O)[O-])c1C`: 1030 nM (active).
For `C=CCNc1ncnc2sc(SC)nc12`, the “activity change, negative = killing” value is -20.1% (inactive).
On the same count and under the same terms, with `Cc1onc(-c2ccccc2)c1NC(=O)N(Cc1ccccc1)C(C)C` the figure was 11.7% (inactive); with `CC(=O)OCCSc1c(-c2ccccc2)c2cc(Cl)ccc2[nH]c1=O`, -2.52% (inactive).
`O=[N+]([O-])C(/C=C(/Cl)[N+](=O)[O-])=C(N1CCCCC1)N1CCCCC1`: the Potency is 1160 nM (active).
Still for that read-out and setting: the same measure for `O=C(COc1cccnc1[N+](=O)[O-])Nc1ccc2c(c1)OC(F)(F)O2`: 5790 nM (active).
Same read-out and setting: the same measure for `Cc1oc2c(c1C(=O)O)C(=O)c1ccccc1C2=O`: 3260 nM (active).
